A selection: hits, their analogues and other compounds. The true share with any hit is near 5.9%.
HSF1 inhib = HSF1 inhibitors in luciferase reporter cells, primary screen, cell-based, NIH3T3, luminescence; NIH3T3-HGL HSE-luciferase, MG132-induced, luminescence 8 h; stronger effect = lower value; activity change, negative = inhibition, % at 7.5 µM (by protocol); 0.77% of 300,000 active; AID 2098, 2009;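 active = more than half of replicate wells show activity change below -50%, luminescence cut by over half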;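 also: luciferase reports HSF-1 transcriptional activity via heat shock element; 0% = median of DMSO wells and -100% = zero luminescence signal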
HSF1 activator = HSF-1 activators, primary screen, NIH3T3-HGL cells, MG132 stress, luminescence, single point. NIH3T3-HGL HSF-1 luciferase reporter, 8 h; 100% = twice DMSO control signal. activation, % at 9 µM. AID 504408, 2011. 1.7% of 300,000 active;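 active = mean replicate activation of at least 50% with a set share of replicates each reaching 50%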;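 also: 0% = median of the neutral control wells and 100% = twice that signal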
DAX1 inh = DAX1 (NR0B1) inhibitors, primary screen, cell-based, HEK293, Gal4-DAX1, luciferase luminescence; 0.99% of 340,000 active; Nuclear receptor subfamily 0 group B member 1 (Homo sapiens), P51843; HEK293 Gal4-DAX1 luciferase reporter; inhibition, % at 6.75 µM;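 active = inhibition above the mean over all tested compounds plus 3 SD, cut at about 4.2% in these data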;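 also: 0% = DAX1-transfected cells with DMSO and 100% = empty-vector control cells with DMSO; inhibition shows as a rise in luminescence from relieved DAX1 repression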
Target sequence (P51843 207-470 limits assumed): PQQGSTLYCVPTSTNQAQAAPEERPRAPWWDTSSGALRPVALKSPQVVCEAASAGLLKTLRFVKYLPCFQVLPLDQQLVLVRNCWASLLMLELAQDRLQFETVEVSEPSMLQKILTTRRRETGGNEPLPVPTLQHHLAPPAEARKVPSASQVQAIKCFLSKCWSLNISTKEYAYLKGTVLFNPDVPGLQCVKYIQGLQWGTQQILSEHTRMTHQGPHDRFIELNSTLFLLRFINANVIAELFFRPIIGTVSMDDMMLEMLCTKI
HSP90 refold inh = HSP90 inhibitors, primary screen, cell lysate, luminescence | Heat shock protein HSP 90 (rabbit reticulocyte lysate; luciferase refolding) | Rabbit reticulocyte lysate, luciferase refolding luminescence, 3 h | inhibition, % at 5.6 µM | 0.91% of 290,000 active;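 active = inhibition above the screen-wide mean plus 3 SD, computed separately per campaign, cut at about 16% in these data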;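 also: 0% = DMSO wells and 100% = 60 µM geldanamycin wells; inhibitors lower the luminescence because luciferase stays unfolded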
AHR act = AHR activators, primary screen, cell-based, luminescence, luciferase reporter, human; AHR-responsive luciferase reporter cells; activation, % at 5 µM; 2.5% of 320,000 active; Aryl hydrocarbon receptor (Homo sapiens), P35869; AID 2796, 2010; in the data active = activation above about 47%;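 also: 0% = vehicle wells and 100% = reference agonist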
FXN GAA850 act = FXN promoter activators, primary screen, cell-based, luciferase luminescence, HEK293 lucGAA850. 0.56% of 360,000 active. activation, % at 6 µM. HEK293 lucGAA850 FXN promoter luciferase reporter, 24 h; percent of 10 µM SAHA response. AID 540364, 2011;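 active = activation above the average of all compounds screened plus 3 SD, cutoff fixed separately per campaign, cut at about 7.5% in these data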;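 also: 0% = DMSO wells and 100% = 10 µM SAHA wells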
Starred values were filed as active, the others as inactive; ? = inconclusive; nt = not tested or not shown.

SMILES	HSF1 inhib	HSF1 activator	DAX1 inh	HSP90 refold inh	AHR act	FXN GAA850 act
Cc1ccccc1C(=O)N1CCc2cc(-c3nc(NC(=O)Cc4ccc5c(c4)OCO5)sc3C)ccc21	-1	-16	-5	4	1	-5
CCOc1ccccc1CN1CCN(Cc2cn(C)nc2-c2ccccc2)CC1CCO (stereo unspecified)	43	82*	1	-2	2	-1
O=C(NNc1nc2ccccc2s1)Nc1ccccc1	-47	-55	1	6	59*	4
Cc1ccsc1CNc1ncnc2ccc(-c3c(C)noc3C)cc12	nt	nt	1	nt	56*	1
CCCCN(CCCC)CCNC(=O)CSCc1ccc(C)cc1	-1	-13	-1	3	0	0
O=C1C=C(Nc2ccc(Cl)cc2)CC(c2ccccc2)C1 (stereo unspecified)	13	11	1	0	41	-3
S=c1nc(-c2ccccc2)oc2c1CCCC2	20	?	2	-4	12	4
COc1ccc(C2c3c(oc4ccc(C)cc4c3=O)C(=O)N2c2cc(C)ccn2)cc1OC (stereo unspecified)	nt	nt	nt	-2	nt	nt
CC(C)(C)c1ccc(C(=O)NC(=S)NNC(=O)c2cccs2)cc1	-60*	-56	0	0	74*	7
C=CCn1cc(/C=C2\SC(N3CCOCC3)=NC2=O)c2ccccc21	10	28	nt	9	71*	0
Cc1cccc(C(=O)OCC(=O)N2CCCCCC2)c1O	nt	nt	4.5*	nt	1	5
COc1cccc(Nc2ncnc3sccc23)c1	24	?	1	-2	52*	3
Cc1ccc(C)c(Sc2ccc(NC(=O)CCl)cc2)c1	32	75*	nt	4	2	nt
O=C(Nc1ccc2c(c1)OCO2)c1ccc([N+](=O)[O-])cc1[N+](=O)[O-]	25	47	0	4	72*	1
Cc1ccc(-n2cc(CN3CCN(Cc4nccn4C)CC3)c(-c3cccc(C)c3)n2)cc1	28	51*	-1	-1	-3	2
CC(C)c1ccc(S(=O)(=O)NCCCN2CCOCC2)cc1	nt	nt	0	nt	nt	0
CCOC(=O)c1ccc2c(c1)nc(COc1ccc3ccccc3c1)n2CC	nt	nt	0	-2	1	-1
CCn1cc([N+](=O)[O-])c(=O)c2cc(F)c(N3CCOCC3)cc21	3	-2	0	-3	3	1
Cc1nnc(N/N=C/c2ccccc2C(F)(F)F)n1N	34	39	0	-3	23	-1
NNC(=O)c1ccc(Cn2cc(Br)cn2)cc1	-8	-3	0	7	16	-3
Cc1cc(=O)oc2cc(OCC(=O)N3CC[C@@]4(O)CCCC[C@H]4C3)ccc12	1	1	2	-3	0	1
O=C(O)C1CCN(C(=O)CSc2nc3ccccc3s2)CC1	-6	1	0	-1	3	2
COc1ccc(OCC(=O)Nc2ccc(N3CCN(Cc4ccccc4F)CC3)cc2)cc1	4	4	0	5	2	1
CC(C)N1CCC1(C)C(=O)Nc1ccc2cn[nH]c2c1 (stereo unspecified)	nt	nt	nt	nt	nt	3
CC(=O)Oc1ccc(Cl)cc1/C=C/c1ccc2ccccc2n1	46	60*	1	-6	71*	6
SMILES	HSF1 inhib	HSF1 activator	DAX1 inh	HSP90 refold inh	AHR act	FXN GAA850 act
Cn1nc(-c2ccc(Cl)cc2)c2cc(C(=O)NCCN3CCOCC3)sc21	2	5	7.5*	3	50*	1
COc1ccc(N2CCN(C(=O)c3ccc(-c4nc5ccccc5s4)o3)CC2)cc1	nt	nt	-1	nt	69*	4
CCc1ccc(Cn2nnc(C(=O)Nc3cccc(C)c3)c2N)cc1	-3	23	4.3*	1	20	2
CCOC(=O)CN1CC23C=CC(O2)C(C(=O)NC2CCCCC2)C3C1=O (stereo unspecified)	-89*	-92	2	3	0	1
Oc1ccc(/C=N/n2c3ccccc3c3ccccc32)cc1	3	6	0	3	55*	-3
Cc1nc(Nc2ccc3c(c2)OCCO3)c2oc3ccccc3c2n1	0	0	0	-1	34	2
O=C(CCN1CCN(S(=O)(=O)c2ccc(Cl)cc2)CC1)Nc1ccc(F)cc1	-3	10	-1	-2	2	1
Clc1ccc(C2=Nn3c(nnc3-c3n[nH]c4c3CCC4)SC2)cc1	2	-3	-1	-1	49*	-2
O=C(C[C@@H]1C/C=C\CCC(=O)OC[C@@H]2CCCN2C1=O)N[C@@H](CO)Cc1ccccc1	nt	nt	2	nt	0	0
CC(OC(=O)c1ccccc1C(=O)N(C)c1ccccc1)C(=O)Nc1ccc(C(N)=O)cc1 (stereo unspecified)	1	-2	1	nt	5	4
CN(C)c1ncnc2c1ncn2C1OC(CO)C(O)C1O (stereo unspecified)	-31	-30	-3	2	42	-6
COC(=O)[C@H]1C[C@H](OC(=O)NC2CC2)[C@@]2(O)CN(S(=O)(=O)c3ccc(C)cc3)CC2[C@H]1C(=O)OC (stereo partly specified)	nt	nt	1	nt	nt	0
Cc1ccc(-c2csc(NC(=O)C3CSC4(C)CCC(=O)N34)n2)cc1 (stereo unspecified)	0	8	1	nt	5	-1
CN(C)Cc1ccc(CNC(=O)COc2ccc3ccccc3c2)cc1	5	7	0	-4	4	2
COc1cccc(NC(=O)c2ccnc(N3CCC(C(=O)NCc4cc(OC)ccc4OC)CC3)c2)c1	-1	-18	0	3	11	-2
OC(CNCc1ccccc1)c1ccccc1 (stereo unspecified)	4	6	4.5*	-2	-2	2
C[C@@H]1C[C@H]2[C@@H]3C[C@H](F)C4=CC(=O)C(Cl)=C[C@]4(C)[C@@]3(F)[C@@H](O)C[C@]2(C)[C@@]1(O)C(=O)CO	-50*	-53	nt	2	10	nt
CCOc1ccccc1N(C)C(=O)c1sc2ncn(CC(=O)N3CCCCC3C)c(=O)c2c1C (stereo unspecified)	-2	9	1	-2	0	0
COc1ccc(-c2noc(CCCOc3ccccc3)n2)cc1OC	-3	-1	0	-5	5	3
COC(=O)c1ccccc1S(=O)(=O)N1CCC(C(=O)OCc2ccc([N+](=O)[O-])cc2)CC1	0	-10	1	nt	-1	3
Cc1ccccc1OC(=O)C1C(c2ccccc2)C(C(=O)O)C1c1ccccc1 (stereo unspecified)	-6	-7	5.0*	1	-1	0

High-throughput results: PubChem BioAssay, several laboratories
